# Laboratory results taken from PubChem BioAssay.
# Activity calls are given as the source filed them.
# Legend:
# [1] = tested on: Plasmodium falciparum Sir2 (PF13_0152, Sir2A); experiment: pfSir2 binders on small-molecule microarrays, primary screen, biochemical, small-molecule microarray, 635 nm fluorescence (AID 1098); conditions: small-molecule microarray binding, fluorescence 635 nm; higher = more signal;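 note: score merges spot fluorescence intensity with its signal-to-noise ratio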
# [2] = small-molecule microarray binders of probe aDKK1, primary screen, biochemical, biotinylated probe, 635/667 nm fluorescence (AID 1099); conditions: higher = more signal;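 note: score merges 667nm spot fluorescence with signal to noise across triplicate slides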
# [3] = small-molecule microarray binders of probe aCHRDL2, primary screen, biochemical, biotinylated probe, 635/667 nm fluorescence (AID 1100); conditions: higher = more signal
# [4] = splicing luciferase reporter signal modulators, primary screen, spliceosome inhibition project, cell-based, HEK293, splice +/- reporter (AID 1101); conditions: luminescence, 24 h, higher = more signal, called active from +8 up or from −8 down;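 note: HEK293 cells carrying a splicing-competent luciferase reporter gene; test concentration not given here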
# [5] = target: Fibroblast growth factor 10 (Homo sapiens) (UniProt O15520); experiment: FGF10 binders on small-molecule microarrays, primary screen, biochemical, small-molecule microarray, 635 nm fluorescence (AID 1102); conditions: FGF10 binding, fluorescence 635 nm, higher = more signal
# Chain of Fibroblast growth factor 10 (Homo sapiens) (O15520 whole entry, looked up): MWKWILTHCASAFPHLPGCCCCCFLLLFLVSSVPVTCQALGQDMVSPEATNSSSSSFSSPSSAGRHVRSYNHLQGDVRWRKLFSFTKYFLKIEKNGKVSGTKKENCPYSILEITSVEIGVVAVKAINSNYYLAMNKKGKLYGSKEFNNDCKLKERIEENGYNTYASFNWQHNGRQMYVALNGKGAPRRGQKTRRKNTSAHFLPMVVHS
# [6] = tested on: glycogen synthase kinase-3 (GSK3A per assay name; protocol says GSK3B); experiment: GSK3 binders on small-molecule microarrays, primary screen, biochemical, small-molecule microarray, 635 nm fluorescence, GSK3A (AID 1103); conditions: small-molecule microarray binding, fluorescence 635 nm; higher = more signal; note: the record names both GSK3A and GSK3B
# [7] = target: Epidermal growth factor receptor (Homo sapiens) (UniProt P00533); experiment: EGFR binders on small-molecule microarrays, primary screen, biochemical, small-molecule microarray, 635 nm fluorescence (AID 1104); conditions: EGFR binding, higher = more signal;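 note: score merges 667 nm emission intensity with spot signal to noise over triplicate slides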
# Chain of Epidermal growth factor receptor (Homo sapiens) (P00533 whole entry, looked up): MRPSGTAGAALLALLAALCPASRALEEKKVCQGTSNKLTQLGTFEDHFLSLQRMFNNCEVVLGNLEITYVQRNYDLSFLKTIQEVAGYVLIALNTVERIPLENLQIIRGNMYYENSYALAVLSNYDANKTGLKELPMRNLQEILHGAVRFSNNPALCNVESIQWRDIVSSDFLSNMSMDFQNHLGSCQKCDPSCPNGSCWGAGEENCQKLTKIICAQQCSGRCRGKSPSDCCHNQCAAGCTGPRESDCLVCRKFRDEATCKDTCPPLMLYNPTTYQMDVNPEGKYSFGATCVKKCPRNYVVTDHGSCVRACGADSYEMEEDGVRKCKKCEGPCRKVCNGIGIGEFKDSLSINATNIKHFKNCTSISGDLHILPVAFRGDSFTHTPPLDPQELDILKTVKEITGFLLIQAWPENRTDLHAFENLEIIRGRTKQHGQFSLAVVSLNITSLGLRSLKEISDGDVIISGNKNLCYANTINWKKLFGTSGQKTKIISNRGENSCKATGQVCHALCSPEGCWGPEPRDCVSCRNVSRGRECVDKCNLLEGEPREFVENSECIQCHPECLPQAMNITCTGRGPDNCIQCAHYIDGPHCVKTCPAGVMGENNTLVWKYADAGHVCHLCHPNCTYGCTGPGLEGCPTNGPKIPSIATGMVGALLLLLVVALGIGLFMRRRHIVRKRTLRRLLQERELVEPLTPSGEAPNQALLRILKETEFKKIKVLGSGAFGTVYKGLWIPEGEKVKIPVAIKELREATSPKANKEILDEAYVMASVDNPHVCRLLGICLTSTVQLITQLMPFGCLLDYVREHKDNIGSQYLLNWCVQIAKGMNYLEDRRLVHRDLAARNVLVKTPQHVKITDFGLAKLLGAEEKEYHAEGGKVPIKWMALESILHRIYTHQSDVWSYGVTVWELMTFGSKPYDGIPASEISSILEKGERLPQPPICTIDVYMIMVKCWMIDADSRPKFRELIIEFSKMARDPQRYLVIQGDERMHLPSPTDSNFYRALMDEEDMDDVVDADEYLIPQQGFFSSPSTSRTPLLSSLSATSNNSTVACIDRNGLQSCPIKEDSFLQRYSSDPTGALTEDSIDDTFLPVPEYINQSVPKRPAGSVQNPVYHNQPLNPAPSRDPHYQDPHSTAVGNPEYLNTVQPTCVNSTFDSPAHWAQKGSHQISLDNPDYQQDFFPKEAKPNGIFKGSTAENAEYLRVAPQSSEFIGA
# [8] = target: Follistatin-related protein 3 (Homo sapiens) (UniProt O95633); experiment: FSTL3 binders on small-molecule microarrays, primary screen, biochemical, small-molecule microarray, 635 nm fluorescence (AID 1105); conditions: FSTL3 binding, higher = more signal;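 note: score merges emission near 667 nm and signal to noise per printed spot across three slides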
# Chain of Follistatin-related protein 3 (Homo sapiens) (O95633 whole entry, looked up): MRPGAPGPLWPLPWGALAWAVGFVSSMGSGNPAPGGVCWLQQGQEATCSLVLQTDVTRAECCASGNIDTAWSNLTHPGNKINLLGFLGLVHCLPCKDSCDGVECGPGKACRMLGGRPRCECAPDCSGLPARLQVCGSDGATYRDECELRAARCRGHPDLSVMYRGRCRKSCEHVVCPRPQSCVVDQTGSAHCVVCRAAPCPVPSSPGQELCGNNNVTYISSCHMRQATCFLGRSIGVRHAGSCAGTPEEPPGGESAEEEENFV
# [9] = target: Dickkopf-related protein 1 (Homo sapiens) (UniProt O94907); experiment: DKK1 binders on small-molecule microarrays, primary screen, biochemical, small-molecule microarray, 635 nm fluorescence scan (AID 1106); conditions: DKK1 binding, higher = more signal;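 note: score merges emission near 667 nm with signal to noise over three replicate slides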
# Chain of Dickkopf-related protein 1 (Homo sapiens) (O94907 whole entry, looked up): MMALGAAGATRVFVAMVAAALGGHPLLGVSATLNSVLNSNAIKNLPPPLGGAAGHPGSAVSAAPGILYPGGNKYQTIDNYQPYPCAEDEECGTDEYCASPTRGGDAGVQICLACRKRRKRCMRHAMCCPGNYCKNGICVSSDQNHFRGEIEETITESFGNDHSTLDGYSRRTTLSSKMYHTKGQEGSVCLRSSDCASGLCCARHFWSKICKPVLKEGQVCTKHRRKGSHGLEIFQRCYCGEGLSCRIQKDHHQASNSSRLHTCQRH
# [10] = tested on: Inhibin beta A chain (activin A); experiment: INHBA (activin A) binders on microarrays, primary screen, biochemical, small-molecule microarray, 635 nm fluorescence scan (AID 1107); conditions: small-molecule microarray binding, higher = more signal;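 note: mouse activin A protein probed at 4.33 µg/mL on printed slides; score merges bound-protein fluorescence near 667 nm with spot signal-to-noise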
# [11] = tested on: Human papillomavirus type 1a protein E7 (residues 44-93); experiment: HPV1a E7 fragment binders on microarrays, primary screen, biochemical, small-molecule microarray, residues 44-93, 635 nm fluorescence (AID 1108); conditions: small-molecule microarray binding, fluorescence 635 nm; higher = more signal;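 note: E7 fragment applied at 1 µg/mL in TBST for 1 h at 4 C; score combines spot fluorescence with its signal to noise ratio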
# [12] = modulators of HCV replicon luciferase signal, primary screen, HCV replication inhibitor project, Huh7 cells, luciferase reporter (AID 1109); conditions: 48 h, higher = more signal;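 note: huh7 hepatoma cells harbouring a luciferase neomycin HCV replicon reporter; luciferase luminescence as measure of HCV replicon replication; test concentration not given here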
# [13] = target: Left-right determination factor 2 (Homo sapiens) (UniProt O00292); experiment: LEFTY2 binders on small-molecule microarrays, primary screen, biochemical, small-molecule microarray, 635 nm fluorescence scan (AID 1110); conditions: LEFTY2 binding, higher = more signal
# Chain of Left-right determination factor 2 (Homo sapiens) (O00292 whole entry, looked up): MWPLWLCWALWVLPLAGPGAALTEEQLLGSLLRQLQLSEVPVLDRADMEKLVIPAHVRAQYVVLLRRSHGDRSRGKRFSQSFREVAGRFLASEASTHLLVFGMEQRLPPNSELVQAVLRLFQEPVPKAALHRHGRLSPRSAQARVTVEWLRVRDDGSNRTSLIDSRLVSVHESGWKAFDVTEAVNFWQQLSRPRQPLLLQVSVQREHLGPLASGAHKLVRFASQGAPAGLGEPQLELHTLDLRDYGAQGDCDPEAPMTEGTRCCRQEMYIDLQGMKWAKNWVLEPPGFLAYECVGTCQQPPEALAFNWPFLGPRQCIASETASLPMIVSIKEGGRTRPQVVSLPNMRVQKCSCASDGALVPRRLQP
# [14] = target: Calmodulin-1 (Homo sapiens) (UniProt P0DP23); experiment: CALM1 binders on microarrays, EGTA buffer, profiling panel, biochemical, small-molecule microarray, Cy5-labelled CALM1 (AID 1111); conditions: Cy5-CALM1 binding fluorescence, higher = more signal;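 note: labelled calmodulin applied in Tris saline Tween buffer holding calcium plus EGTA and DTT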
# [15] = target: Calmodulin-1 (Homo sapiens) (UniProt P0DP23); experiment: calcium-bound CALM1 binders on microarrays, profiling panel, artefact control for SMM control-protein annotation, biochemical, small-molecule microarray, Cy5-labelled CALM1, plus calcium (AID 1112); conditions: Cy5-CALM1 binding fluorescence, higher = more signal;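 note: score merges spot fluorescence with signal to noise from triplicate slides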
# [16] = small-molecule microarray binders of probe aWnt5a, primary screen, biochemical, biotinylated probe, 635/667 nm fluorescence (AID 1113); conditions: higher = more signal;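 note: score merges 667 nm fluorescence intensity with signal-to-noise per printed feature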
# [17] = small-molecule microarray binders of probe aShh, primary screen, biochemical, biotinylated probe, 635/667 nm fluorescence (AID 1114); conditions: higher = more signal;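 note: probe is biotin-labelled aShh protein from a stem cell growth factor screen; measures binding of labelled protein to compounds printed on the slide; score merges feature fluorescence at 667 nm with signal-to-noise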
# [18] = small-molecule microarray binders of probe aNog, primary screen, biochemical, biotinylated probe, 635/667 nm fluorescence (AID 1115); conditions: higher = more signal;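 note: probe is biotinylated aNog protein used at 0.15 µg/mL for 1 h at 4 C; z-score combines 667 nm fluorescence of each spot with its signal to noise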
# [19] = target: Torsin-1A-interacting protein 1 (Homo sapiens) (UniProt Q5JTV8); experiment: LAP1 binders from COS7 cell lysate, primary screen, small-molecule microarray, 635/667 nm fluorescence (AID 1116); conditions: COS7-hLAP1 lysate binding, 635 nm fluorescence, higher = more signal
# Chain of Torsin-1A-interacting protein 1 (Homo sapiens) (Q5JTV8 whole entry, looked up): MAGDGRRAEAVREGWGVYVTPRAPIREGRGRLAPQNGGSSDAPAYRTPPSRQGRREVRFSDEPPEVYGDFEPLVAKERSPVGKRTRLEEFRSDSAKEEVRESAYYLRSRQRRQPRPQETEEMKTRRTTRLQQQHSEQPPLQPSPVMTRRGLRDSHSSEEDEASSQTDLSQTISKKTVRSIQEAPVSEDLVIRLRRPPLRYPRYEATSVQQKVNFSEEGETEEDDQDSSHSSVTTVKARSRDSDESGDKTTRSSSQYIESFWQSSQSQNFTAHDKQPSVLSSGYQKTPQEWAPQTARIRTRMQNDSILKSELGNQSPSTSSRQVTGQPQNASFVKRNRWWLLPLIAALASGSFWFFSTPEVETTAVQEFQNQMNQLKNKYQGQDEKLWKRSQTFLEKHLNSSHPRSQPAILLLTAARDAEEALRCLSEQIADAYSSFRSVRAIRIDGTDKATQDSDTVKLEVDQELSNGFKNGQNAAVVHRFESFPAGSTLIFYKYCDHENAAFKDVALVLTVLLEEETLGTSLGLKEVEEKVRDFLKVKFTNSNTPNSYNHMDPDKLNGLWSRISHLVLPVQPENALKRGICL
# [20] = target: Alpha-bungarotoxin (Bungarus multicinctus) (UniProt P60615); experiment: alpha-bungarotoxin binders on microarray, profiling panel, artefact control for SMM control protein annotation, biochemical, small-molecule microarray, Alexa647 label, 635/667 nm fluorescence (AID 1117); conditions: alpha-BTX-A647 binding fluorescence, higher = more signal
# Chain of Alpha-bungarotoxin (Bungarus multicinctus) (P60615 whole entry, looked up): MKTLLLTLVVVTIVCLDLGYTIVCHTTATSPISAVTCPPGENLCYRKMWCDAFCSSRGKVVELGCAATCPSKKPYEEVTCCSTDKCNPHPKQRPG
SMILES,composite z-score [1],composite z-score [2],composite z-score [3],z-score [4],composite z-score [5],composite z-score [6],composite z-score [7],composite z-score [8],composite z-score [9],composite z-score [10],composite z-score [11],z-score [12],composite z-score [13],composite z-score [14],composite z-score [15],composite z-score [16],composite z-score [17],composite z-score [18],composite z-score [19],composite z-score [20]
O=C1NC(=O)C2C1C=CC(C(O)C(c1ccccc1)c1ccccc1)N2Nc1ccc(Cl)cc1Cl (stereo not given),0.496,0.824,1.11,1.44 (inactive),0.554,0.0932,-0.261,0.908,-0.737,0.974,1.36,-1.75,-0.5,1.81,0.625,0.065,0.234,1.41,0.343,0.503
C=CCNC(=O)[C@H]1[C@@H]2C(=O)O[C@@H](c3ccccc3)[C@@H](c3ccccc3)N2[C@@H](c2ccc(OCCO)cc2)[C@]12C(=O)N(C(=O)OCCOC)c1ccccc12,1.57,0.192,0.299,-1.04 (inactive),0.942,1.31,0.461,1.25,0.497,0.247,0.379,-1.49,0.666,1.06,0.0523,-0.14,-0.0056,-0.0681,0.985,1.66
COCCOC(=O)N1C(=O)[C@@]2(c3cc(C#CC4=CCCCC4)ccc31)[C@H](C(=O)Nc1nc3ccccc3s1)[C@H]1C(=O)O[C@H](c3ccccc3)[C@H](c3ccccc3)N1[C@@H]2c1ccccc1OCCO,0.966,0.756,0.4,-0.823 (inactive),1.33,1.29,0.765,1.41,0.785,1.3,1.42,-1.66,0.938,0.738,0.417,0.332,0.126,1.21,0.512,0.858
CN(C)C(=O)[C@]1(Cc2ccccc2CN=[N+]=[N-])N=C(c2ccc(OCCCO)cc2)O[C@@H]1c1ccccc1CN=[N+]=[N-],0.0579,0.423,0.708,0.646 (inactive),1.17,1.32,-0.0263,1.18,-0.38,0.844,1.47,-3.12,0.189,0.324,0.708,0.216,0.249,0.76,1.39,0.832
COc1cc2c(cc1OC)CN(C(=O)[C@H]1[C@@H]3C(=O)O[C@@H](c4ccccc4)[C@@H](c4ccccc4)N3[C@@H](c3ccc(O)cc3)[C@]13C(=O)Nc1ccc(C#CCNC(N)=O)cc13)CC2,1.11,-0.0741,0.0306,-0.996 (inactive),1.11,-0.294,-0.0357,0.903,0.596,0.544,-0.208,-0.145,0.264,-0.123,0.0061,-0.0403,0.0141,-0.198,-0.0992,-0.0782
